This is an account of results in PubChem BioAssay AID2360 (The Scripps Research Institute Molecular Screening Center, 2010).

Screen size: about 1,900 compounds; about 85 (4%) were called active.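 How the source made its calls: active means mean PP5 inhibition over triplicate wells above about 9.5% taken from the earlier PP1 screen (limit read from the data); inactive means the rest.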 Shown is part of a subset that was picked to be rich in actives.

Sequence of Serine/threonine-protein phosphatase 5 (Homo sapiens) (P53041 whole entry, looked up): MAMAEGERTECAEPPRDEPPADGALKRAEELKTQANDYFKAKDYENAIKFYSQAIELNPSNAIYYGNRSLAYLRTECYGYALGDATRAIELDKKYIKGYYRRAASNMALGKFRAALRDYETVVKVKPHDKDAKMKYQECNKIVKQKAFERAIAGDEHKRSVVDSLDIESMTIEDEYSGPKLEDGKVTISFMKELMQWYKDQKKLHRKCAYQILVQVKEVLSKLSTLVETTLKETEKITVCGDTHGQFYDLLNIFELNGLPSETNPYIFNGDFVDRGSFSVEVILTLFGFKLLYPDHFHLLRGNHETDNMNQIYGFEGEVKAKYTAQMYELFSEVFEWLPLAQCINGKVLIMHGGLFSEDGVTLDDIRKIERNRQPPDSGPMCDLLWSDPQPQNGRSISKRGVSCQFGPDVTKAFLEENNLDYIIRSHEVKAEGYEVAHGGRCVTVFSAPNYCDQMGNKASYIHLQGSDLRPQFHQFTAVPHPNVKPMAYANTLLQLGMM

This experiment addresses Serine/threonine-protein phosphatase 5 (Homo sapiens) (UniProt P53041). In words: PP5 phosphatase inhibition by PP1 hits, confirmation, counter-screen for PP1 inhibitor project, biochemical, fluorescence, triplicate (AID 2360). Particulars: purified PP5c, OMFP fluorescence; at 6.7 µM; active compounds read high. On the technique in general: A counterscreen serves to expose hits that act by an unwanted route or on another target.
As usually defined, the inhibition is the change of the read-out against control, counted positive when it falls. Take `O=C(O)c1ccccc1NC(=O)C1C2CCC(O2)C1C(=O)O` (stereo not drawn): the inhibition was 17.6% (active).
Consider `CCOP(=O)(OCC)C(O)c1ccc(OC)cc1OC` (stereo not drawn), for which the inhibition is -3.76% (inactive).
Consider `O=c1[nH]c(CN2CC=C(c3ccccc3)CC2)nc2scc(-c3cccs3)c12`, for which the inhibition was -3.01% (inactive).
